# Measurements as given in PubChem BioAssay AID1626 (SRMLSC, 2009).
# Among all 220,000 compounds or so, about 2,000 (0.91%) were called active. About 2% were inconclusive and are not listed. These entries were drawn from the full list. Entries with a potency or affinity are not part of this list. A number with no mark means an inactive call. No stated cut-off is given here; in the data, inconclusive means inhibition above about 80% without an active follow-up result; inactive means below that; test concentration not stated here.
# Assay: M. tuberculosis H37Rv growth inhibitors, H37Rv strain (AID 1626);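 further: bacteria incubated seven days before Alamar blue readout; 0% = bacteria only wells and 100% = bacteria with antibiotic wells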
# Conditions: stronger effect = higher value, concentration not given here
row,SMILES,inhibition [%]
1,O=C(CSCc1ccco1)c1cccs1,-1.66
2,O=C(CSc1nnc(-c2ccc(O)cc2)n1Cc1ccco1)c1cccs1,2.2
3,O=S(=O)(c1cccc2cccnc12)N1CCN(Cc2ccc3c(c2)OCO3)CC1,-5.89
4,Cc1[nH]c2ccccc2c1/C=N/NC(=O)CNC(=O)COc1ccccc1,10
5,COc1ccc(OC)c(-c2nc(CN3CCCCC3c3cccnc3)c(C)o2)c1 (configuration not stated),-0.43
6,COc1ccc(-c2noc(CN3CCCCC3c3nccn3C)n2)cc1 (configuration not stated),6.82
7,CC(C)N(Cc1nccn1C)C(=O)CCc1nnc(CCCc2ccccc2)o1,-2.35
8,COc1nc(N(c2ccccc2)c2ccccc2)nc(-n2ccnc2)n1,25.8
9,CCCCNc1nc(N(C)c2ccccc2)nc(-n2ccnc2)n1,51.3
10,Nc1nc(N2CCCCC2)nc(N(c2ccccc2)c2ccccc2)n1,1.26
11,c1ccc(N(c2ccccc2)c2nc(-n3ccnc3)nc(-n3ccnc3)n2)cc1,-4.28
12,c1ccc(-c2nc(-n3ccnc3)nc(-n3ccnc3)n2)cc1,3.02
13,c1ccc(-c2ccc(CN3CCN(c4ncccn4)CC3)cc2)cc1,-1.29
14,C=CCNc1nc(-c2ccccc2)nc(-n2ccnc2)n1,16.6
15,c1ccc(-c2nc(NC3CC3)nc(-n3ccnc3)n2)cc1,-0.68
16,Cc1nccc(-c2sc(-c3cccs3)nc2C)n1,2.12
17,COc1ccc(N2C(=O)N(Cc3ccccc3F)c3ccccc3S2(=O)=O)cc1,6.95
18,CCCCNC(=O)c1ccc(SCC(=O)N(CC)CC)c([N+](=O)[O-])c1,0.05
19,Brc1ccc(Oc2ncc(CN3CCN(c4ccccc4)CC3)s2)cc1,2.17
20,O=C(Cn1nc(-c2nn(CC(=O)c3ccccc3)c3[n+]2CCCCC3)[n+]2c1CCCCC2)c1ccccc1,6.97
21,Cc1ccc(-c2cn(-c3ccc(OC(F)F)cc3)c3[n+]2CCCCC3)cc1,-4.29

row,SMILES,inhibition [%]
1,O=C(O)CCCC(=O)NNC(=O)c1cccc(Br)c1,0.6
2,COc1cc(CNCc2ccccc2)cc(Cl)c1OC,4.65
3,CCOc1cc(CNCCc2ccc(S(N)(=O)=O)cc2)cc(Cl)c1OCc1ccccc1,58.8
4,O=C(O)c1ccc(COc2ccccc2/C=C2\NC(=O)N(Cc3ccccc3F)C2=O)cc1,-2.79
5,CN=C(Nc1ccccc1)SC1CC(=O)N(c2ccc(C(=O)OC)cc2)C1=O (configuration not stated),-2.27
6,CN=C(Nc1ccccc1OC)SC1CC(=O)N(c2ccc(C(=O)OC)cc2)C1=O (configuration not stated),7.4
7,COc1ccc(N=Cc2c(O)n(Cc3ccccc3)c(=S)[nH]c2=O)c(OC)c1,6.73
8,O=C(CSc1nnc(-c2cccnc2)n1-c1ccccc1)NCc1ccc2c(c1)OCO2,6.03
9,CC(Oc1ccc(Cl)cc1Cl)c1ccn[nH]1 (configuration not stated),2.27
10,O=C(O)CCC(=O)NN1C(=O)c2ccccc2NC1c1ccco1 (configuration not stated),-6.39
11,CC(=O)Nc1ccc2[nH]c3ccccc3c2c1,10.6
12,COc1ccc(NC(=O)c2cc3ccc4c5ccccc5[nH]c4c3cc2O)cc1,2.53
13,CC(OC(=O)c1ccccc1O)C(=O)Nc1cccc(Cl)c1 (configuration not stated),3.01
14,CCOc1ccc2nc(NC(=O)Nc3ccccc3)sc2c1,1.1
15,CCOc1ccc2nc(NC(=O)c3cccnc3)sc2c1,3.09
16,CCOc1ccc2nc(NC(=O)c3ccoc3C)sc2c1,8.64
17,CCOc1ccc2nc(NC(=O)C3=NNC(=O)CC3)sc2c1,46.3
18,CCOC(=O)Cc1nnc(NC(=O)C(CC)Sc2nc(C)cc(=O)[nH]2)s1 (configuration not stated),-0.83
19,CCC(Sc1nc(C)cc(=O)[nH]1)C(=O)Nc1nnc(C)s1 (configuration not stated),-7.53
20,c1ccc(CNC2=NCCCCC2)cc1,-3.52
21,COCCN(CC(=O)NC1CCCCC1)C(=O)CSc1nc2ccccc2o1,-4.79

row,SMILES,inhibition [%]
1,CC(C)N1C(=O)c2ccc(C(=O)O)cc2C1=O,2.62
2,CCOC(=O)C1=C(C)NC(=S)N(C=O)C1c1ccccc1 (configuration not stated),6.03
3,Cc1ccc(SCC(=O)NCc2cccnc2)cc1,-4.12
4,O=c1[nH]c2ccccc2c(O)c1O,-3.51
5,O=c1[nH]c2ccccc2c2nc3ccccn3c12,-1.5
6,Cc1ccc(-c2nc(CS(=O)CC(=O)NCc3ccccc3)c(C)o2)cc1 (configuration not stated),3.18
7,O=C(Nc1ccc(N2CCOCC2)cc1)C1CC1,-4.12
8,O=C(Nc1ccc(Oc2ccc(NC(=O)C3CCCO3)cc2)cc1)C1CCCO1 (configuration not stated),-8.27
9,COc1ccc(NC(=O)C2CCCO2)cc1 (configuration not stated),-10
10,O=C(Nc1ccc(Nc2ccccc2)cc1)C1CC1,-4.99
11,O=C(Nc1ccc(Cc2ccc(NC(=O)C3CC3)cc2)cc1)C1CC1,7.74
12,CS(=O)(=O)N1CCC(C(=O)Nc2ccc(Oc3ccccc3)cc2)CC1,2.66
13,O=C(CCc1n[nH]c(=O)[nH]c1=O)N1CCCCC1,-1.04
14,COc1cc(C(O)P(=O)(OCC(C)C)c2ccc(N(C)C)cc2)cc(OC)c1OC (configuration not stated),-2.15
15,CCCc1[nH]nc2c1C(c1ccc(OCCN3CCOCC3)c(OC)c1)C(C#N)=C(N)O2 (configuration not stated),-0.42
16,CCC(CO)Nc1nc(CN2CCCCC2)nc2scc(-c3ccccc3)c12 (configuration not stated),7.81
17,CN1CCN(c2nc(-c3cccnc3)nc3scc(-c4ccccc4)c23)CC1,-0.01
18,CC1CCCN(c2nc(-c3cccnc3)nc3scc(-c4ccccc4)c23)C1 (configuration not stated),10.2
19,OCC1CCCN(c2nc(CN3CCCCC3)nc3scc(-c4ccccc4)c23)C1 (configuration not stated),1.65
20,CCCn1nc(C(=O)Nc2nnc(CC)s2)c2ccccc2c1=O,-9.02
